# Data as given in publication PMC9838217, “Structure of SALL4 zinc finger domain reveals link between AT-rich DNA binding and Okihiro syndrome”.
# Changes are numbered by the printed parent chain.
# Target: T1, SALL4 ZFC4 WT (HT-SELEX) (Mus musculus, UniProt Q8BX22 870-940)
# T1 sequence: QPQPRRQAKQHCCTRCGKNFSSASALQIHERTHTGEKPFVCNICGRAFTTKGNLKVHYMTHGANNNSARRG
# Assay: HT-SELEX; high values mean tight binding
# Conditions: protein: recombinant; vector His6-GST; dsDNA, one strand shown
# Summary of the method: (§1)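 Purified recombinant mouse SALL4 zinc finger cluster 4 (residues 870–940, 1 µg) was incubated with library DNA (1.5 µg first cycle, 200 ng later) in 100 µl buffer (10 mM Tris–HCl pH 7.5, 50 mM NaCl, poly(dI-dC), DTT) for 10 min at room temperature. Ni2+ bead-captured complexes were washed, PCR-amplified and reselected for up to 6 cycles, in triplicate, then MiSeq-sequenced and scanned for 6-mers. Binding signal is each canonical k-mer's read fraction as fold change versus the initial random library.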
row,Sequence,binding signal [fold-change vs cycle 0]
1,GAAGAC,0.8159 ± 0.00405
2,GTAGAA,1.21 ± 0.0427
3,TGATAA,2.35 ± 0.175
4,AGTAAA,1.96 ± 0.143
5,GAACCA,0.766 ± 0.0201
6,ATGTAA,2.3 ± 0.158
7,ATAGAA,2.33 ± 0.17
8,GGAGGA,0.577 ± 0.0578
9,CTGAAA,1.19 ± 0.0701
10,GAGCAA,0.613 ± 0.0271
11,CCACCA,0.417 ± 0.0318
12,AGAGAT,1.51 ± 0.0705
13,CCATGG,0.445 ± 0.023
14,CTCGAG,0.462 ± 0.0432
15,AAGAAC,1.29 ± 0.0399
16,ACCCAT,0.847 ± 0.0456
17,AATTGT,1.82 ± 0.0686
18,CGAGTA,0.742 ± 0.0199
19,CACTAC,0.801 ± 0.0178
20,GCCTTA,0.573 ± 0.0273

row,Sequence,binding signal [fold-change vs cycle 0]
1,AATCTC,1.38 ± 0.0549
2,CACTAG,0.821 ± 0.0388
3,AAAAGA,1.8 ± 0.0481
4,TGGTAA,1.41 ± 0.0525
5,AATATT,5.49 ± 0.414
6,CTAGTC,0.766 ± 0.0364
7,AGAAAA,1.83 ± 0.0887
8,GGGGAA,0.462 ± 0.0251
9,TAGCGA,0.54 ± 0.0286
10,CAATTC,1.19 ± 0.016
11,GATTGC,0.641 ± 0.0324
12,ACGCTA,0.566 ± 0.0296
13,GTTATA,2.5 ± 0.231
14,AAACAG,1.101 ± 0.00341
15,CAACTG,0.724 ± 0.0172
16,CCATAA,1.51 ± 0.0387
17,CGTCAG,0.341 ± 0.0358
18,ACATAC,1.3 ± 0.0628
19,CTGCAA,0.58 ± 0.0126
20,CTGGTC,0.403 ± 0.00696

# Target: T2, SALL4 ZFC4 R900W (HT-SELEX) (Mus musculus, UniProt Q8BX22 870-940, R900W)
# T2 sequence: T1 sequence with R31W
# Assay: HT-SELEX; high values mean tight binding
# Conditions: protein: recombinant; vector His6-GST; dsDNA, one strand shown
# Summary of the method: as §1
row,Sequence,binding signal [fold-change vs cycle 0]
1,GAAGAC,0.962 ± 0.00987
2,GTAGAA,1.36 ± 0.0162
3,TGATAA,2.08 ± 0.2
4,AGTAAA,2.08 ± 0.144
5,GAACCA,0.871 ± 0.0494
6,ATGTAA,2.09 ± 0.134
7,ATAGAA,2.13 ± 0.133
8,GGAGGA,0.669 ± 0.0435
9,CTGAAA,1.28 ± 0.0787
10,GAGCAA,0.69 ± 0.0379
11,CCACCA,0.471 ± 0.033
12,AGAGAT,1.65 ± 0.139
13,CCATGG,0.524 ± 0.00825
14,CTCGAG,0.548 ± 0.0598
15,AAGAAC,1.49 ± 0.0657
16,ACCCAT,0.916 ± 0.0414
17,AATTGT,1.81 ± 0.0917
18,CGAGTA,0.848 ± 0.0261
19,CACTAC,0.9075 ± 0.0089
20,GCCTTA,0.685 ± 0.0271

row,Sequence,binding signal [fold-change vs cycle 0]
1,AATCTC,1.5 ± 0.0336
2,CACTAG,0.968 ± 0.0358
3,AAAAGA,1.94 ± 0.106
4,TGGTAA,1.47 ± 0.055
5,AATATT,2.54 ± 0.119
6,CTAGTC,0.918 ± 0.0254
7,AGAAAA,1.85 ± 0.0773
8,GGGGAA,0.532 ± 0.0365
9,TAGCGA,0.613 ± 0.0291
10,CAATTC,1.29 ± 0.063
11,GATTGC,0.711 ± 0.00883
12,ACGCTA,0.638 ± 0.0194
13,GTTATA,2.05 ± 0.15
14,AAACAG,1.27 ± 0.0528
15,CAACTG,0.829 ± 0.0401
16,CCATAA,1.36 ± 0.0383
17,CGTCAG,0.427 ± 0.0193
18,ACATAC,1.4 ± 0.0493
19,CTGCAA,0.651 ± 0.015
20,CTGGTC,0.499 ± 0.0159

# Target: T3, SALL4 ZFC4 G921D (HT-SELEX) (Mus musculus, UniProt Q8BX22 870-940, G921D)
# T3 sequence: T1 sequence with G52D
# Assay: HT-SELEX; high values mean tight binding
# Conditions: protein: recombinant; vector His6-GST; dsDNA, one strand shown
# Summary of the method: as §1
row,Sequence,binding signal [fold-change vs cycle 0]
1,GAAGAC,0.993 ± 0.0221
2,GTAGAA,1.27 ± 0.0697
3,TGATAA,1.87 ± 0.208
4,AGTAAA,1.78 ± 0.193
5,GAACCA,0.937 ± 0.0521
6,ATGTAA,1.83 ± 0.187
7,ATAGAA,1.83 ± 0.226
8,GGAGGA,0.733 ± 0.0247
9,CTGAAA,1.21 ± 0.0732
10,GAGCAA,0.797 ± 0.00723
11,CCACCA,0.582 ± 0.0561
12,AGAGAT,1.53 ± 0.135
13,CCATGG,0.622 ± 0.0615
14,CTCGAG,0.638 ± 0.046
15,AAGAAC,1.38 ± 0.123
16,ACCCAT,0.954 ± 0.0193
17,AATTGT,1.66 ± 0.114
18,CGAGTA,0.87 ± 0.0313
19,CACTAC,0.938 ± 0.0237
20,GCCTTA,0.783 ± 0.0268

row,Sequence,binding signal [fold-change vs cycle 0]
1,AATCTC,1.43 ± 0.0651
2,CACTAG,0.987 ± 0.027
3,AAAAGA,1.7 ± 0.125
4,TGGTAA,1.4 ± 0.0814
5,AATATT,2.19 ± 0.255
6,CTAGTC,0.941 ± 0.0142
7,AGAAAA,1.63 ± 0.11
8,GGGGAA,0.614 ± 0.0545
9,TAGCGA,0.72 ± 0.0193
10,CAATTC,1.25 ± 0.0527
11,GATTGC,0.817 ± 0.0343
12,ACGCTA,0.754 ± 0.0468
13,GTTATA,1.78 ± 0.179
14,AAACAG,1.23 ± 0.0148
15,CAACTG,0.9 ± 0.0128
16,CCATAA,1.28 ± 0.051
17,CGTCAG,0.535 ± 0.0656
18,ACATAC,1.33 ± 0.0922
19,CTGCAA,0.729 ± 0.0483
20,CTGGTC,0.601 ± 0.0523
